# Rpn11 block: Rpn11 (human) deubiquitinase inhibition. O00487. human 26S proteasome, Ub4-pepOG fluorescence polarization; 20S core pre-blocked with epoxomicin. inhibition, % at 20 µM. 0.59% of 360,000 active;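 active = inhibition at 20 µM, scaled to each plate's controls, above about 33%, limit read from the data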
# HNF4A DNA FP: change in binding of human HNF4 alpha to DNA; P41235; 0.3% of 360,000 active; HNF4a-FITC DNA binding, fluorescence polarization, 1 h; activity change, % at 10 µM; in the data active = activity change above about 30%, passing the limit was not always enough
# Target sequence (P41235 whole entry, looked up): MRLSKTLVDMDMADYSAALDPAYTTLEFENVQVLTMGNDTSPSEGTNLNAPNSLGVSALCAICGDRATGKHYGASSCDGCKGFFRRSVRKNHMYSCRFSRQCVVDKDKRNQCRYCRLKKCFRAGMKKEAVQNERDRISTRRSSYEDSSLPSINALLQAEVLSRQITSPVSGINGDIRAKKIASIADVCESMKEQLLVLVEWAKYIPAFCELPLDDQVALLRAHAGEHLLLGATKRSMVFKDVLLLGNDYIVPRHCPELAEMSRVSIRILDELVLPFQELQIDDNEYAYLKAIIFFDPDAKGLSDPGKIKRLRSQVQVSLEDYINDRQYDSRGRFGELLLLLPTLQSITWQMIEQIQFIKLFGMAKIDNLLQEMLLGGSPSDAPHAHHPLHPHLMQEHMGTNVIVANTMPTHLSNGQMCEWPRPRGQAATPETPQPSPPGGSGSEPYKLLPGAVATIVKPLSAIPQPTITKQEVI
# NRP1-CendR mod: NRP-1/CendR interaction modulation; O14786; FAM-RPARPAR peptide binding to NRP-1, fluorescence polarization; inhibition, % at 25 µM; 0.85% of 360,000 active;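 active = inhibition or corrected inhibition above about 18%, plus a signal ratio from 0.5 to 1.5, limit read from the data, passing the limit was not always enough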
# TPT1 inhibitor: C. albicans TPT1 enzyme inhibition | recombinant caTPT1, FP RNA substrate dephosphorylation | inhibition, % at 5 µM | 0.81% of 300,000 active | AID 1962;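 active = inhibition above the mean of all tested compounds plus 3 SD, set per screening campaign, cut at about 24% in these data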;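 note: plate controls were DMSO alone for no effect and ferristatin control at 100 nM for full effect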
# PHOSPHO1 inh: blocks human PHOSPHO1 phosphatase activity; Q8TCT1; recombinant PHOSPHO1, absorbance phosphatase assay; 1.1% of 290,000 active; inhibition, % at 13.3 µM; in the data active = inhibition above about 60%
# Fh CTSL1 inh: blocks F. hepatica cathepsin L1 in PFM18AAP counter-screen | inhibition, % at 5.96 µM | recombinant F. hepatica cathepsin L1, Z-Leu-Arg-MCA fluorescence | 0.49% of 300,000 active;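 active = inhibition above the mean of all tested compounds plus 3 SD, set per screening campaign, cut at about 17% in these data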;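 note: 0% = plate median of test compound wells and 100% = 1 µM Z-Phe-Ala-diazomethylketone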
# caTPT1 confirm: confirmation of Candida albicans TPT1 inhibitors | shares compounds with TPT1 inhibitor | recombinant caTPT1, fluorescence polarization, RNase T1 coupled | inhibition, % at 5 µM | 74% of 2,400 active;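 active = inhibition above the primary screen limit, the mean inhibition of all tested compounds plus 3 SD, cut at about 25% in these data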
# RNase T1 inh: RNase T1 inhibition in TPT1 counter-screen. shares compounds with TPT1 inhibitor. inhibition, % at 5 µM. RNase T1 cleavage, fluorescence polarization, 1536-well. 83% of 2,400 active;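 active = inhibition above the solvent-only control well mean plus 3 SD, limit set per screening run, cut at about 23% in these data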;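 note: plate controls were DMSO wells with enzyme for no effect and wells without RNase T1 for full effect; inhibitors block cleavage so intact labeled substrate keeps polarization high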
# Active calls of the source: *; · = no result shown. This is a sample that favours compounds with a hit; in the whole collection about 3.3% have one here.
SMILES,Rpn11 block,HNF4A DNA FP,NRP1-CendR mod,TPT1 inhibitor,PHOSPHO1 inh,Fh CTSL1 inh,caTPT1 confirm,RNase T1 inh
CCOc1ccc(CCNC(=O)c2cccc(NC3=NC4CS(=O)(=O)CC4S3)c2)cc1 (centres undefined),-7.7,1.5,9.5,-0.7,-35.1,0.3,·,·
COc1ccccc1N1N=C(c2ccc([N+](=O)[O-])cc2)CC1c1ccccc1 (centres undefined),·,46.6*,-107.5,52.1*,13.9,0.7,46.0*,56.8*
Cc1ccc(CSCC2Nc3ccc(C(=O)N4CCN(c5cccc(C)c5)C(C)C4)cc3NC2=O)cc1 (centres undefined),·,·,·,109.7*,-8.1,1.9,21.4,33.0*
COC(=O)c1cc(NC(=O)c2cccc(Cl)c2)c(=O)oc1/C=C/Nc1cc(C)cc(C)c1,·,·,·,194.0*,40.8,1.0,166.3*,155.4*
CCN(CC)c1ccc2cc(C(N)=O)c(=N)oc2c1,·,-22.3,135.3,72.8*,-17.4,1.9,70.9*,75.4*
Cn1cccc1/C=C1\CC(C(C)(C)C)C/C(=C\c2cccn2C)C1=O (centres undefined),·,139.9,71.8,176.3*,40.8,2.4,162.0*,149.1*
Nc1c(C(=O)Nc2ccc(Br)cc2)sc2nc(-c3ccco3)ccc12,33.4,9.4,-72.5,24.5*,45.2,5.3,35.3*,44.3*
COC(=O)c1ccc(COC(=O)C2CCN(S(=O)(=O)c3ccccc3C(=O)OC)CC2)cc1,-3.1,3.4,9.7,·,·,·,·,·
CCCOc1ccc(C(=O)CCC(=O)OCC(=O)N(C)c2c(N)n(Cc3ccccc3)c(=O)[nH]c2=O)cc1,-11.3,0.0,-16.4,5.0,-25.9,-5.0,·,·
CC1CC(C)CN(CC(=O)NNC(=O)COc2ccc(Cl)cc2)C1 (centres undefined),0.8,3.4,-0.4,·,·,·,·,·
N#C/C(=C/c1ccc(-c2ccc(S(N)(=O)=O)cc2)o1)c1nc2ccccc2s1,·,107.3,131.7,73.4*,-6.2,6.3,40.8*,50.0*
COc1cc2c(cc1OC)C(c1ccccc1[N+](=O)[O-])=NCC2,2.4,0.3,9.3,·,·,·,·,·
CC(=O)n1nc2nc(C)cc(C)c2c1N,-2.9,-1.4,4.0,-4.9,18.3,-5.8,·,·
CN(C)c1ccc(/C=C2\CCCc3c2nc2ccccc2c3C(=O)O)cc1,11.7,5.7,-36.5,25.4*,31.1,4.8,28.3*,39.0*
CC(=O)c1c(C)[nH]c(C(=O)CSc2nnc(-c3ccccc3)o2)c1C,4.0,-2.6,-9.4,-0.8,46.3,-6.0,·,·
O=C(/C=C/c1cn(CC(O)CN2CCCCCC2)c2ccccc12)c1cccs1 (centres undefined),·,23.3,-97.9,56.7*,-29.6,-2.1,67.6*,76.3*
O=C(NC(=S)Nc1ccc(F)c(Cl)c1)C1CC1,2.2,-1.0,3.9,-1.9,17.8,-1.8,·,·
O=C(NC1CCN(S(=O)(=O)c2ccccc2)CC1)c1cccc(F)c1,-8.6,-3.0,10.7,0.5,45.3,1.9,·,·
COc1ccc(C(=O)Oc2cc(N)n(S(=O)(=O)c3ccc(C)cc3)n2)cc1,-1.2,-0.7,-4.9,2.2,20.0,1.7,·,·
CCN(CC)c1ccc2cc(C(=O)Nc3ccccn3)c(=O)oc2c1,-26.5,31.8,-21.9,134.6*,-13.6,1.3,109.2*,111.6*
CCN(CC)c1ccc2cc(-c3nnc(-c4ccncc4)o3)c(=O)oc2c1,·,-84.1,131.8,·,0.1,·,·,·
CCN(CC)c1ccc2cc(C=O)c(=O)oc2c1,·,14.2,143.5,120.7*,-2.6,12.9,101.8*,100.8*
N#CC1=C(N)Oc2cc(O)ccc2C1c1cccs1 (centres undefined),4.8,6.0,-30.5,1.5,-17.5,0.1,·,·
CC(NC(=O)/C(=C/c1cccc([N+](=O)[O-])c1)NC(=O)c1ccco1)C(=O)O (centres undefined),2.2,-1.1,4.2,130.3*,-14.7,-1.2,3.3,8.3
